Bioassay records (PubChem BioAssay)
INS-1E GSIS act: GLuc luminescence reporter in INS-1E cells, primary screen for activators of glucose-dependent secretion of insulin. activation, % at 16.6 µM. actives 0.61% (n = 370,000). INS-1E GLuc reporter insulin secretion, 2-3 h;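 active means lowest replicate activation of at least 40%, so every replicate reaches that level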
CendR NRP1 mod: modulators of CendR peptide binding to human neuropilin-1; FAM-RPARPAR peptide binding to NRP-1, fluorescence polarization; inhibition, % at 25 µM; actives 0.85% (n = 360,000); AID 602438;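 active means inhibition or corrected inhibition above about 18%, plus a signal ratio from 0.5 to 1.5, limit read from the data, passing the limit was not always enough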
iPSC survival up: increases survival of single human iPS cells; survival enhancement, % at 20 µM; hiPSC single-cell survival, ATPlite luminescence; 100% = ROCK inhibitor wells, 0% = DMSO; actives 0.044% (n = 360,000); in the data active means survival enhancement above about 18%;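 further: cells exposed to compounds for 16 hours before the ATP read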
ABCB6 inh MLPCN: blocks the human ABCB6 transporter; K562-ABCB6 porphyrin accumulation, flow cytometry, 1 h; hits give low values; fluorescence ratio to DMSO, % at 10 µM; actives 0.19% (n = 360,000);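 active means fluorescence ratio to DMSO below 75%, the collection mean minus 3 SD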;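 further: signal is porphyrin accumulated inside mitochondria; lower ratio means ABCB6 inhibition with less porphyrin fluorescence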
Target sequence (Q9NP58 whole entry, looked up): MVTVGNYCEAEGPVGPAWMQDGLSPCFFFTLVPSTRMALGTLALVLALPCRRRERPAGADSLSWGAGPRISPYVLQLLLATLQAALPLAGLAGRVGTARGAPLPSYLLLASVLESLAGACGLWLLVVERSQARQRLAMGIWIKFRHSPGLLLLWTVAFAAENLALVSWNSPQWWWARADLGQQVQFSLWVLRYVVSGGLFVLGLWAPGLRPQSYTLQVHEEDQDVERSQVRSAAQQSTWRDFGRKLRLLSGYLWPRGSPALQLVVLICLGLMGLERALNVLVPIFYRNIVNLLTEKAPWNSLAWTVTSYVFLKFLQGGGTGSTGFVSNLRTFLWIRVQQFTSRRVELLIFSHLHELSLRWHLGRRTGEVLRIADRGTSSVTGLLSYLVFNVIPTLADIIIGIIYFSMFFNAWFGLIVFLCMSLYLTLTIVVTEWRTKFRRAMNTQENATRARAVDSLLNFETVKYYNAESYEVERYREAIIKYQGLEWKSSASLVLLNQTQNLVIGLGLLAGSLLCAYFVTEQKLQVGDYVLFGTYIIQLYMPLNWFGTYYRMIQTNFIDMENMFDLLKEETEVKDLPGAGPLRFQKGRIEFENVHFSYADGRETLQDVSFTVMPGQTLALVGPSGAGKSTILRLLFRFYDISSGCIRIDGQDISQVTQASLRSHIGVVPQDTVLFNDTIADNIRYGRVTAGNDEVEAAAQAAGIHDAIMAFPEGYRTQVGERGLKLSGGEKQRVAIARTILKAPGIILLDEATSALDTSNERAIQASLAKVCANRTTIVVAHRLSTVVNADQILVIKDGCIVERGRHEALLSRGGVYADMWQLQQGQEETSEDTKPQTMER
ARNT TACC3 PPI: disruptors of human ARNT/TACC3 interaction; Q9Y6A5; AlphaScreen His-ARNT PAS-B/GST-TACC3 binding, luminescence; TACC3 fragment carries E629A point mutation; inhibition, % at 9.99 µM; actives 0.66% (n = 390,000); AID 623870;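 active means mean inhibition of replicates at least 50% and at least half of replicates each reaching 50%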
Each line names hits and unclear results; the compound was inactive in the other large screens. Compounds with a hit are over-represented: about 1.8% of the library has one in this group of screens.

O=C(O)c1ccccc1OC(=O)C12CC3CC(CC(C3)C1)C2	none
CO/N=C/NC(=O)c1c(OC)ccnc1Oc1ccccc1	CendR NRP1 mod 26 (no result: INS-1E GSIS act)
CC(C)c1ccccc1NC(=O)c1cnccn1	CendR NRP1 mod 59
COc1ccc(/C=C/C(=O)OC2CCCN(C)C2)cc1 (stereo not given)	none
O=C(NCCN1CCOCC1)c1cc(-c2ccc(Br)cc2)on1	none (no result: INS-1E GSIS act)
O=C1CSC(=S)N1N=Cc1cccc2ccccc12	none
O=C(Nc1cccc(-c2nnn(CC(=O)N3CCc4ccccc4C3)n2)c1)C1CCC1	none
CC(=O)NC1=C(NC2CCS(=O)(=O)C2)C(=O)c2ccccc2C1=O (stereo not given)	none
CCOc1ccccc1NC(=O)CSc1ccc(-c2ccco2)nn1	INS-1E GSIS act 60.7
CCC(CC)NC(=O)CN1CCN(S(=O)(=O)c2cccs2)CC1	INS-1E GSIS act 47
C/C=C/c1ccc([C@H]2[C@@H](CO)N(C(=O)NCCC)[C@H]2CNC(=O)C2CC2)cc1	none (no result: CendR NRP1 mod, iPSC survival up, ABCB6 inh MLPCN)
COCc1ccccc1Cn1cnc2c1c(=O)n(C)c(=O)n2C	CendR NRP1 mod 35 (no result: INS-1E GSIS act)
COc1ccccc1N(CC(=O)NCC1CCCO1)C(=O)CNS(=O)(=O)c1ccc(Cl)cc1 (stereo not given)	INS-1E GSIS act 42
CCOC(=O)c1[nH]c2ccc(Br)cc2c1NC(=O)CCN1CCCC(C)(C)C1	CendR NRP1 mod 29.2 (no result: ARNT TACC3 PPI)
C[C@@H]1CN([C@H](C)CO)C(=O)c2cccc(NS(=O)(=O)c3ccc(Cl)cc3)c2O[C@@H]1CN(C)Cc1ccc2c(c1)OCO2	none (no result: CendR NRP1 mod, iPSC survival up, ABCB6 inh MLPCN)
O=C(O)C1=C[C@@H](c2ccc(C(F)(F)F)cc2)C[C@@H](OCCCCO)O1	CendR NRP1 mod 27.5
COc1cccc(/C=N/Nc2cc(N3CCOCC3)ncn2)c1O	ARNT TACC3 PPI 49
O=C(Nc1ccccc1)N1CCCCN2[C@H](CO)[C@@H](c3ccc(C4=CCCCC4)cc3)[C@H]2C1	none (no result: CendR NRP1 mod, iPSC survival up, ABCB6 inh MLPCN)
CN(C)c1ccc(NC(=O)CC(NCc2ccccn2)C(=O)O)cc1 (stereo not given)	ARNT TACC3 PPI 77
CCOC(=O)C1=C(C)NC2=C(C(=O)c3ccccc32)C1c1cccnc1 (stereo not given)	CendR NRP1 mod 40 (no result: INS-1E GSIS act)
O=C(O)c1cc2ccccc2cn1	ARNT TACC3 PPI 77
Cc1ccc(F)cc1NC(=O)COC(=O)C1CC2CCCC(C1)C2=O (stereo not given)	CendR NRP1 mod 30 (no result: ARNT TACC3 PPI)
CCCN(C)C[C@@H]1Oc2ncc(C#CCOC)cc2C(=O)N([C@@H](C)CO)C[C@@H]1C	none (no result: CendR NRP1 mod, iPSC survival up, ABCB6 inh MLPCN)
CC1Nc2ncnc(N3CCOCC3)c2N(Cc2ccccc2)C1=O (stereo not given)	ARNT TACC3 PPI 23
C[C@H]1CCCCO[C@@H](CN(C)C(=O)Nc2ccc(F)cc2)[C@@H](C)CN([C@@H](C)CO)C(=O)c2cc(NC(=O)c3ccccc3)ccc2O1	none (no result: CendR NRP1 mod, iPSC survival up, ABCB6 inh MLPCN)
Fc1cccc(-c2nnn3c2nc(Cl)c2ccccc23)c1	INS-1E GSIS act 45
Cc1onc(-c2ccccc2Cl)c1C(=O)Nc1cccc2cccnc12	none
O=S1(=O)N=C(N2CCCC2)c2ccccc21	none
C=CCn1c(Cc2nc3ccccc3[nH]2)n[nH]c1=S	ARNT TACC3 PPI 49
C[C@H]1CN([C@@H](C)CO)C(=O)c2cc(C3=CCCCC3)cnc2O[C@@H]1CN(C)C(=O)c1ccccc1	none (no result: CendR NRP1 mod, iPSC survival up, ABCB6 inh MLPCN)
C/C(=N\NC(=O)COc1ccccc1-c1ccccc1)c1cccnc1	none
COc1ccccc1N(CC(=O)NC1CCCC1)C(=O)CCC(=O)Nc1cc(C)on1	none (no result: INS-1E GSIS act)
Cn1nc(C(F)(F)F)c(-c2cccc(C(F)(F)F)c2)c1NC(=O)c1ccco1	none
C[C@H]1CN([C@@H](C)CO)C(=O)c2cc(NC(=O)Nc3ccc(C(F)(F)F)cc3)ccc2O[C@H]1CN(C)Cc1ccccc1	none (no result: CendR NRP1 mod, iPSC survival up, ABCB6 inh MLPCN)
C[C@@H]1CN([C@H](C)CO)S(=O)(=O)c2ccc(-c3ccc(F)cc3)cc2O[C@@H]1CN(C)C(=O)C1CCCCC1	none (no result: CendR NRP1 mod, iPSC survival up, ABCB6 inh MLPCN)
C/C(=N/Oc1nc(C)cc(C)n1)c1ccccc1	none (no result: INS-1E GSIS act)
OCCOCCn1c(CCNc2nc(-c3ccc(Cl)cc3)cs2)nc2cc(Cl)c(Cl)cc21	CendR NRP1 mod 36
CC(C)NC(=O)Nc1ccc2c(c1)CC(=O)N([C@@H](C)CO)C[C@@H](C)[C@@H](CN(C)Cc1ccc(Oc3ccccc3)cc1)O2	ARNT TACC3 PPI active (no result: CendR NRP1 mod, iPSC survival up, ABCB6 inh MLPCN)
CCCNC(=O)Nc1ccc2c(c1)C(=O)N(C)C[C@H](OC)[C@@H](C)CN(CC1CCCC1)[C@H](C)CO2	none (no result: CendR NRP1 mod, iPSC survival up, ABCB6 inh MLPCN, ARNT TACC3 PPI)
O=C1CCCCN1CCC(=O)N1CCCC(N2CCN(c3cccc(Cl)c3)CC2)C1 (stereo not given)	CendR NRP1 mod 25
COCC(=O)N1CC2(C1)[C@H](c1ccccc1)[C@H](CO)N2Cc1ccccc1OC	none (no result: CendR NRP1 mod, iPSC survival up, ABCB6 inh MLPCN, ARNT TACC3 PPI)
CSc1ccccc1NC(=O)c1cnccn1	none
Cc1ccc(S(=O)(=O)/N=C2\C=C(NS(=O)(=O)c3ccccc3)C(=O)c3ccccc32)cc1	CendR NRP1 mod 65
CCc1nc2c(nnn2Cc2ccc(F)cc2)c(=O)[nH]1	INS-1E GSIS act 60
c1ccc(-c2nc(-c3ccccn3)nc(-c3ccccn3)n2)nc1	ARNT TACC3 PPI 51
COc1cccc(CN(C)C(=O)c2cc(-c3ccc(OC)c(OC)c3)nc3ccccc23)c1	none
CC(C)(C)OC(=O)NCCCCCNC(=O)c1[nH]cnc1C(=O)N[C@@H](CCCCNC(=O)OC(C)(C)C)C(=O)OC(C)(C)C	ABCB6 inh MLPCN 67 (no result: INS-1E GSIS act)
COC(=O)N[C@@H]1C[C@H]2[C@@H]3CC[C@H]4C[C@@H](OC)CC[C@]4(C)[C@H]3CC[C@]12C	CendR NRP1 mod 28
COc1ccccc1-c1ccc2c(c1)[C@H]1[C@H](CCN1S(=O)(=O)c1cccc(C)c1)[C@H](CO)N2	none (no result: CendR NRP1 mod, iPSC survival up, ABCB6 inh MLPCN, ARNT TACC3 PPI)
COc1ccccc1NC(=S)NNC(=O)c1nn(C)c(C)c1Cl	none (no result: INS-1E GSIS act)
Cc1ccccc1S(=O)(=O)/N=C(/c1ccccc1)N1CCOCC1	none
O=C(Nc1ccc(S(=O)(=O)N2CCCCC2)cc1)c1ccc(=O)[nH]c1	none
